High-throughput results from PubChem.
uPA generation – blocks generation of uPA at the cell surface | cell surface uPA generation assay, qHTS | Potency, µM (highest dose often 38.3 µM), inactives show at the top dose activity change, negative = inhibition, actives largely listed as inhibitors | hit rate 0.31% among 330,000 | AID 540303; active = well fitted inhibition curve with a large enough effect; inconclusive = small, poorly fitted or top-dose-only effect; inactive = no such curve, though single readings can be large or run the other way; tested in mouse RAW 264.7 cells; note: % is set by controls: 0 for no effect and ±100 for the full control effect; nearly all actives have a fitted effect of over 55% in size
SMN2 splice enh – enhancers of SMN2 splice variant expression; HEK293 SMN2-luciferase splicing reporter, luminescence, 30-36 h; Potency, µM (doses to about 46.1 µM), without a hit: top-dose activity change, positive = activation, hits mostly activators; hit rate 2.8% among 210,000; AID 1458; note: % of control where 0% means no effect; nearly all actives have a fitted effect of over 55% in size
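HEK293 cells carry an SMN2 […]–luciferase reporter in which exon 7 inclusion puts luciferase in frame. Cells were plated 10-12 h before compound addition, then incubated 30-36 h at 37C. ONE-Glo luminescence was read; sodium butyrate at 4.5 mM final served as control.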
FLuc modulator – inhibits or activates purified firefly luciferase, miR-21 counter-screen; purified FLuc, Km substrates, luminescence inhibition; AID 588342; Potency, µM (series often up to 57.5 µM), inactives show at the highest dose activity change, negative = inhibition, actives largely listed as inhibitors; P08659; hit rate 6.9% among 360,000;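 note: plate controls were vehicle for no effect and reference inhibitor for full effect; nearly all actives have a fitted effect of over 55% in size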
Target sequence (P08659 whole entry, looked up): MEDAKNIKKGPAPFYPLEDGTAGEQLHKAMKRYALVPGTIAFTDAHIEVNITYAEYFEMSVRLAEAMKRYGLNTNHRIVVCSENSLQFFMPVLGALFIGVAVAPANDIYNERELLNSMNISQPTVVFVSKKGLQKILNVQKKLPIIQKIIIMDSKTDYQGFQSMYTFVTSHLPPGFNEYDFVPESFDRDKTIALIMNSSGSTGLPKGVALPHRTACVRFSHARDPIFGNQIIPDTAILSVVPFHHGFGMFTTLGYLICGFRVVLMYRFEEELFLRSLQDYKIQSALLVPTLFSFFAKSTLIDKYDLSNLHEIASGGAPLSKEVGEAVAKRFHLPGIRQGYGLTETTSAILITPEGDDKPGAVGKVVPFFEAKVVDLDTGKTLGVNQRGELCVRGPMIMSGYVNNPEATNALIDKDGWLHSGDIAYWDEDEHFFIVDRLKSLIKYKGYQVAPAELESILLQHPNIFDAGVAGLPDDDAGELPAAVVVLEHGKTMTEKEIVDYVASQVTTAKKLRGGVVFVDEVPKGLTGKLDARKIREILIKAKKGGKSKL
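Biochemical qHTS of compounds, final roughly 60 µM downward over six points, against 10 nM purified firefly luciferase using Km concentrations of substrates (10 uM D-luciferin, 10 uM ATP) in Tris acetate pH 7.5 buffer; luminescence output.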
Rab9 promoter act – Rab9 promoter activation; Potency, µM (series often up to 9.22 µM), without a hit: at the top dose activation, negative = inhibition, hits mostly activators; Huh7 Rab9 promoter-luciferase reporter, luminescence, 24 h; hit rate 2.8% among 320,000; note: % of control where 0% means no effect; nearly all actives have a fitted effect of over 60% in size
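Stable Rab9-luc Huh7, 1500 cells/well, 2 h settle; cmpd in DMSO, 24 h, 37 °C/5% CO2; luciferase reagent 10 min RT; luminescence.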
ELG1 genotox – induces genotoxicity in HEK293T cells with luciferase-tagged ELG1 | HEK293T ELG1-luciferase reporter, luminescence, 16 h | Potency, µM (doses to about 46 µM), inactives show top-dose activity change, positive = activation, actives largely listed as activators | hit rate 1.3% among 330,000; note: % of control where 0% means no effect; nearly all actives have a fitted effect of over 60% in size
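HEK293T cells expressing luciferase-tagged ELG1 were exposed to compound or DMSO vehicle for 16 hr at 37 °C and 5% CO2. Luciferase activity was then measured with ONE-Glo after 30 min at room temperature.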
NPC1 promoter act – activates the NPC1 promoter. Potency, µM (doses to about 9.22 µM), for the others: top-dose activation, most hits filed as activators. hit rate 2.4% among 320,000. Huh7 NPC1 promoter luciferase reporter, 24 h; note: % of control where 0% means no effect; nearly all actives have a fitted effect of over 60% in size
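Cells: Huh7 expressing luciferase under the NPC1 promoter, 1500/well. Seeded 2 h, compound added, incubated 24 h at 37 °C. Luciferase reagent, 10 min ambient, then luminescence.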
The depositor's hits bear a star; ? = inconclusive; . = not tested or not shown; [ ] = another dose, or the depositor's remark. This is a sample that favours compounds with a hit; in the whole collection about 7.3% have one here. Unless noted, calls come from the whole dose curve; as a rule, active = well fitted curve in the direction sought with a large enough effect; inconclusive = small, poorly fitted or top-dose-only effect, or another doubt; inactive = no such curve, though single readings can be large; an effect the other way counts as inactive or inconclusive. Potency is the fitted concentration of half-maximal effect.

SMILES	uPA generation	SMN2 splice enh	FLuc modulator	Rab9 promoter act	ELG1 genotox	NPC1 promoter act
CCCCn1cc(S(=O)(=O)c2ccc(Cl)cc2)c(=O)c2cc(F)c(N3CCCCC3)cc21	.	.	-0.3%	.	.	.
Clc1cccc(Nc2nnc(-c3ccccc3)c3ccccc23)c1	.	-46.6%	.	.	.	.
CCCCNC(=O)CSc1nc2cc3c(cc2c(=O)n1CCCC(=O)NCc1ccc2c(c1)OCO2)OCO3	.	.	-4.2%	.	.	.
Cc1ccc(NC(=O)c2ccc(CSc3nccc(C)n3)cc2)cc1	-3.2%	.	?	8.6%	-4.7%	19.4%
O=C(NCCc1ccc(F)cc1)C(=O)NCC(c1ccc2c(c1)OCO2)N1CCOCC1 (centres undefined)	.	.	-3.3%	.	.	.
O=C(Nc1cc([N+](=O)[O-])ccc1O)c1ccc2c(c1)C(=O)N(Cc1ccco1)C2=O	-2.8%	.	?	3.98µM*	3.4%	3.98µM*
Cc1cccc(CN2C(=O)c3ccccc3S(=O)(=O)c3ccc(C(=O)OCC4CCCO4)cc32)c1 (centres undefined)	.	.	3.4%	.	.	.
CCOC(=O)C1(Cc2cccc(Cl)c2)CCCN(C(=O)c2cc(C)[nH]n2)C1 (centres undefined)	-1.2%	.	4.5%	-1.0%	-7.3%	-1.4%
O=c1[nH]c(COc2ccc(Cl)cc2Br)nc2ccccc12	?	.	6.01µM*	2.82µM*	?	2.82µM*
COc1ccccc1NC(=O)NC1CCCCCCC1	1.6%	.	13.5µM*	1.7%	-3.3%	-1.8%
C=CCc1ccc(OCc2ccc(C(=O)O)o2)c(OC)c1	-2.6%	.	4.78µM*	?	?	?
CC1CCc2nc(/C(C#N)=C/c3cccnc3)sc2C1 (centres undefined)	-2.7%	2µM*	2.13µM*	1.26µM*	2.31µM*	?
O=C(c1cnn(-c2ccccc2)c1)c1ccc2ccccc2c1O	6.4%	12.6µM*	7.57µM*	?	?	?
CN(C)c1ccc(C(=O)/C=C/c2ccccc2)cc1	-10.8%	22.4µM*	1.2µM*	3.16µM*	?	3.98µM*
COc1ccccc1NC(=O)Nc1ccc2c(c1)CCC2	?	.	3.01µM*	2.51µM*	13µM*	2.51µM*
O=C(CSc1ncc(S(=O)(=O)c2ccc(Cl)cc2)c(=O)[nH]1)Nc1cccc(C(F)(F)F)c1	.	5.2%	?	.	.	.
CCOc1ccc(OCCC(=O)OCC(=O)Nc2ccc(C)c(S(=O)(=O)N3CCCCC3)c2)cc1	-5.8%	.	10.7µM*	-1.1%	0.4%	-0.7%
CC(=O)c1sc(-c2ccc(Cl)cc2)nc1C	-1.8%	26.6%	?	?	?	25.6%
COc1ccc(-c2nc3ncccn3c2Br)cc1	?	.	15.1µM*	2.51µM*	?	?
Cc1c(C(=O)Nc2ccc3c(c2)OCCO3)cnn1C	-0.8%	.	10.7µM*	?	3.66µM*	?
CC(=O)CSCc1ccccn1	.	-13.2%[9.22 µM]	.	.	.	.
O=C(NCCc1nc2ccccc2[nH]1)c1ccc([N+](=O)[O-])cc1	0.6%	.	-6.6%	0.6%	1.4%	2.2%
O=C(Nc1cc(C(F)(F)F)ccc1N1CCOCC1)c1ccccc1F	3.9%	9.3%	2.7%	-5.8%	4.1%	-0.8%
CC(=O)c1cnc2nc(SCc3ccccc3)nn2c1C	1.9%	.	.	3.55µM*	?	4.47µM*
COc1ccc(C2NN=C(c3ccc(C)cc3)S2)cc1 (centres undefined)	?	.	1.2µM*	0.631µM*	?	91.7%
O=C(O)/C=C/C(=O)NCCc1ccccc1	-0.6%	-3.2%	-4.1%	-1.4%	0.5%	-2.3%
COC(=O)/C(=C/c1c[nH]c2ccccc12)NC(C)=O	-0.9%	1.2%	3.3%	-1.8%	-0.5%	-2.8%
COc1cccc2cc(CC(=O)c3ccc(C)cc3C)c(=O)oc12	-19.0%	.	10.7µM*	?	11.0%	?
